Consider two compounds from PMC11062922 (Nature Chemical Biology, 2023).

What all share (parameters): species or system human, MV4-11 + K-562 + COLO205 + SK-N-BE2 + OVCAR-8
The test system of one experiment is DDR1. Conditions: compound concentrations: 100 nM and 1000 nM (sheet 'Samples').
A further experiment deals with DDR2. Conditions: compound concentrations: 100 nM and 1000 nM (sheet 'Samples').
The next experiment has as its system FLT3. The settings on record: compound concentrations: 100 nM and 1000 nM (sheet 'Samples').
Experiment [1] relates to JAK1(JH2domain-pseudokinase). The settings on record: compound concentrations: 100 nM and 1000 nM (sheet 'Samples').
In a further experiment the test system is MAP3K4. Conditions: compound concentrations: 100 nM and 1000 nM (sheet 'Samples').
For the next experiment, the system named is MLK1. Conditions: compound concentrations: 100 nM and 1000 nM (sheet 'Samples').
The test system of a further experiment is NEK6. The settings on record: compound concentrations: 100 nM and 1000 nM (sheet 'Samples').
Another experiment concerns PKAC-beta. The settings on record: compound concentrations: 100 nM and 1000 nM (sheet 'Samples').
For experiment [2], the system named is RSK1(Kin.Dom.1-N-terminal). Conditions: compound concentrations: 100 nM and 1000 nM (sheet 'Samples').
The test system of the next experiment is ACOX3. Conditions: read-out: apparent Kd; compound concentrations: 100 nM and 1000 nM (sheet 'Samples'), CATDS: 4.2441767473343E-3; n = 1.
The subject of another experiment is CDK1. The settings on record: read-out: apparent Kd; compound concentrations: 100 nM and 1000 nM (sheet 'Samples'), CATDS: 4.2052312432732299E-3; n = 1.
The next experiment relates to FN3K. Conditions: read-out: apparent Kd; compound concentrations: 100 nM and 1000 nM (sheet 'Samples'), CATDS: 4.2262124169733604E-3; n = 1.
For the next experiment, the system named is GRAMD1A. Conditions: read-out: apparent Kd; compound concentrations: 100 nM and 1000 nM (sheet 'Samples'), CATDS: 3.9512769472384501E-3; n = 1.
For the next experiment, the system named is MAPK3. Conditions: read-out: apparent Kd; compound concentrations: 100 nM and 1000 nM (sheet 'Samples'), CATDS: 4.9102061744830498E-3; n = 1.
A further experiment relates to MAPK7. The settings on record: read-out: apparent Kd; compound concentrations: 100 nM and 1000 nM (sheet 'Samples'), CATDS: 3.9838262564481702E-3; n = 1.
For another experiment, the system named is PKMYT1. The settings on record: read-out: apparent Kd; compound concentrations: 100 nM and 1000 nM (sheet 'Samples'), CATDS: 4.7786675943352697E-3; n = 1.
In the next experiment the test system is SLC25A5. The settings on record: read-out: apparent Kd; compound concentrations: 100 nM and 1000 nM (sheet 'Samples'), CATDS: 3.4931763386449499E-3; n = 1.
The next experiment has as its system TAOK2. Conditions: read-out: apparent Kd; compound concentrations: 100 nM and 1000 nM (sheet 'Samples'), CATDS: 4.3468745935786399E-3; n = 1.
A further experiment deals with TESK1. The settings on record: read-out: apparent Kd; compound concentrations: 100 nM and 1000 nM (sheet 'Samples'), CATDS: 1.6628532352141699E-2; n = 1.
Another experiment has as its system TUBB6. The settings on record: read-out: apparent Kd; compound concentrations: 100 nM and 1000 nM (sheet 'Samples'), CATDS: 3.8955620012379099E-3; n = 1.
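Throughout, for Kinobeads Data: kinobeads ε competition pulldown from cell lysate, compound preincubated 45 min at 4 °C, bound kinases quantified by LC–MS/MS relative to DMSO control.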

Regarding `COc1cc(Nc2ncc3c(C)nc(-c4cc5ccccc5[nH]4)n3n2)cc(OC)c1OC` [GW869516X], the “Kinobeads Data” value (in the experiment with DDR1; in the experiment on DDR2; in the experiment with FLT3; in [1]; with MAP3K4; in the experiment with MLK1) was “no target” each time. Moreover, the “Kinobeads Data” value (with NEK6; in the experiment with PKAC-beta; in [2]) was “no target” in each case.

In the case of `Cn1ncc2c(N)ncnc21` [SKF-18267], the potency estimated from few doses in the experiment with ACOX3 is 1160 nM; in the experiment on CDK1 it was 1180 nM; with FN3K it was 1170 nM; in the experiment on GRAMD1A, 1380 nM; in the experiment on MAPK3, 844 nM; in the experiment with MAPK7, 1350 nM. Besides, the potency estimated from few doses with PKMYT1 was 892 nM; in the experiment on SLC25A5, 1950 nM; with TAOK2, 1100 nM; with TESK1, 136 nM; in the experiment on TUBB6 it was 1430 nM.
